Reference: PubChem BioAssay (EPA / NIEHS)
Results filed as inconclusive are left out. Activity calls are given as the source filed them. How the source made its calls, unless noted: active means hit-call score of the fitted dose curve at least 0.9, where 1 is the maximum; inactive means score below 0.9.

Assays:
[1] = CCTE_Mundy_HCI_Cortical_NOG_NeuriteLength: CCTE's Neurite Outgrowth Assay in rat cortical cells for Neurite Length, Mundy Lab (AID 2284213);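 further: neurites imaged about 48 to 50 h after chemical exposure began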
Summary of the method: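 First, rat primary cortical cells were plated and, 2 h later, given test chemical as a 1/10 dilution. Finally, βIII-tubulin immunostaining enabled automated imaging of neurite length.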

[2] = CCTE_Mundy_HCI_Cortical_Synap_Neur_Matur_NeuriteLength: CCTE's Synaptogenesis and Neurite Maturation Assay in rat cortical cells for Neurite Length, Mundy Lab (AID 2284214)
Summary of the method: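 DMSO-normalised neurite length, from high-content imaging of anti-MAP2-stained rat cortical cells fixed at DIV 12. Glia were suppressed with AraC (DIV 5) before chemical exposure from DIV 7.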

[3] = CCTE_Mundy_HCI_Cortical_Synap_Neur_Matur_SynapseCount: CCTE's Synaptogenesis and Neurite Maturation Assay in rat cortical cells for Synapse Count, Mundy Lab (AID 2284218)
Summary of the method: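 Endpoint: synapses/neuron by HCI (synaptophysin puncta on MAP2-labelled neurites, Hoechst nuclei). Rat primary cortical cells, AraC DIV 5, dosed DIV 7, fixed DIV 12; DMSO negative control.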

[4] = CCTE_Mundy_HCI_Cortical_Synap_Neur_Matur_NeuriteCount: CCTE's Synaptogenesis and Neurite Maturation Assay in rat cortical cells for Neurite Count, Mundy Lab (AID 2284222);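 further: exposure from day 7 to day 12 in vitro with readout at day 12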
Summary of the method: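 Rat primary cortical cells; AraC added at DIV 5, chemicals dosed with media change at DIV 7 through DIV 12. MAP2/synaptophysin/Hoechst immunostaining, high-content imaging of neurite number; fitted relative to DMSO.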

[5] = CCTE_Mundy_HCI_Cortical_Synap_Neur_Matur_CellBodySpotCount: CCTE's Synaptogenesis and Neurite Maturation Assay in rat cortical cells for Cell Body Spot Count, Mundy Lab (AID 2284223)
Summary of the method: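 High-content imaging counts synaptophysin puncta on neuronal cell bodies per neuron after MAP2/synaptophysin immunostaining. Rat primary cortical cells, glia arrested with AraC at DIV 5, were exposed DIV 7–12; signal decrease measured against DMSO.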

[6] = CCTE_Mundy_HCI_hNP1_Pro_ResponderAvgInten: CCTE's Proliferation Assay in human neuroprogenitor cells, Mundy Lab (AID 2284224; active means hit-call score of the fitted dose curve at least 0.9, where 1 is the maximum;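 further: human neural progenitor cells hNP1 derived from WA09 embryonic stem cells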)
Summary of the method: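 Proliferation read as average intensity of BrdU-positive cells, imaged at 26.25 h post-dosing: chemical exposure started after 40–44 h culture, BrdU during final 4 h, paraformaldehyde fixation. Positive-direction fit relative to DMSO.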

[7] = UKN2_HCS_IMR90_cell_viability: Viability Assessment in the University of Konstanz (UKN) Leist Lab Neural Crest Cell Migration Assay in human induced IMR90 Pluripotent Stem Cells (UKN2) (AID 2284233);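 further: cells exposed to compound for 24 h after a 24 h migration phase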
Summary of the method: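 Viability read as calcein-AM fluorescence by high-content imaging, Hoechst co-stain, 30 min. Human iPSC (IMR90) neural crest cells had migrated 24 h into stopper-defined gaps before 24 h chemical exposure. Fitted bidirectionally relative to DMSO.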

[8] = CCTE_Mundy_HCI_Cortical_NOG_NeuronCount: CCTE's Neurite Outgrowth Assay in rat cortical cells for Neuron Count, Mundy Lab (AID 2284236; active means hit-call score of the fitted dose curve at least 0.9, where 1 is the maximum;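 further: neurons counted by imaging betaIII-tubulin and Hoechst stained cortical cells; cells exposed to compound for about 48 hours before fixation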)
Summary of the method: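 Read-out: neuron number by high-content imaging of betaIII-tubulin (Alexa Fluor-488) and Hoechst-labelled rat primary cortical cells.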

[9] = CCTE_Mundy_HCI_Cortical_NOG_BPCount: CCTE's Neurite Outgrowth Assay in rat cortical cells for Branch Point Count, Mundy Lab (AID 2284237);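 further: branch points counted about two days after chemical exposure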
Summary of the method: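 Measured 50.33 h after dosing, this morphology endpoint uses rat primary cortical cultures labelled for betaIII-tubulin. Branch points are quantified by high-content imaging, with DMSO as negative control and baseline.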

[10] = CCTE_Mundy_HCI_hNP1_Casp3_7: CCTE's Caspase-Glo 3/7 Assay in human neuroprogenitor cells for Apoptosis, Mundy Lab (AID 2284240)
Summary of the method: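 Luminescent caspase-3/7 readout, 26.5 h post-dose, in human neural progenitor cells from WA09 embryonic stem cells. Cells grew 40–44 h at 37 °C, 5% CO2 before chemical addition. Activity analysed as signal increase over DMSO baseline.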

[11] = CCTE_Mundy_HCI_Cortical_Synap_Neur_Matur_NeuronCount: CCTE's Synaptogenesis and Neurite Maturation Assay in rat cortical cells for Neuron Count, Mundy Lab (AID 2284242; active means hit-call score of the fitted dose curve at least 0.9, where 1 is the maximum;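 further: hits reduce neuron count versus DMSO baseline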)
Summary of the method: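 Measured at DIV 12: fluorescently labelled neurons (Hoechst nuclei, MAP2) in rat primary cortical cultures, counted by high-content imaging. AraC suppressed glia from DIV 5; DMSO served as negative control.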

[12] = IUF_NPC2a_radial_glia_migration_120hr: Leibniz Research Institute for Environmental Medicine (IUF) 120-hour Neural Progenitor Cell Migration Assay for Radial Glia Migration (NPC2a) (AID 2284298)
Summary of the method: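 Migration distance in um, sphere core edge to migration-area edge, derived by nuclei-density algorithm from Hoechst images after 120 h compound exposure. Primary hNPC spheres differentiated on poly-D-lysine/laminin in N2 medium, 37C; medium half-replaced day 3.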

[13] = IUF_NPC2a_radial_glia_migration_72hr: Leibniz Research Institute for Environmental Medicine (IUF) 72-hour Neural Progenitor Cell Migration Assay for Radial Glia Migration (NPC2a) (AID 2284299)
Summary of the method: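 Spheres of human primary neural progenitors migrate on poly-D-lysine/laminin under compound exposure at 37C, 5% CO2. The 72 h radial glia migration distance comes from brightfield images, measured manually.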

[14] = IUF_NPC3_neuronal_differentiation_120hr: Leibniz Research Institute for Environmental Medicine (IUF) 120-hour Neuronal Differentiation Assay (NPC3) (AID 2284301)
Summary of the method: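 hNPC spheres, PDL/laminin, DMEM/F12 3:1 + 1% N2, 37C, 5% CO2; 7 concentrations + solvent control, 5 d exposure, half-change day 3. Fix 120 h; TUBB3/Hoechst ICC, CNN neuron calling; % neurons vs nuclei, DMSO-normalized.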

[15] = IUF_NPC4_neurite_length_120hr: Leibniz Research Institute for Environmental Medicine (IUF) 120-hour Neuronal Morphology Assay for Neurite Length (NPC4) (AID 2284302)
Summary of the method: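 hNPC spheres (0.3 mm, fetal brain GW 16-19) on PDL/laminin, DMEM:F12 3:1 + 1% N2, 37C 5% CO2; 7 concs + solvent control, day 0-5, half medium change d3; fix 120 h, TUBB3 ICC, mean neurite length um vs DMSO.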

[16] = IUF_NPC5_oligodendrocyte_differentiation_120hr: Leibniz Research Institute for Environmental Medicine (IUF) 120-hour Oligodendrocyte Differentiation Assay (NPC5) (AID 2284304; active means hit-call score of the fitted dose curve at least 0.9, where 1 is the maximum;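 further: primary human fetal neural progenitor spheres plated to migrate and differentiate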)
Summary of the method: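 Oligodendrocyte differentiation scored as O4-positive cells, found by CNN image analysis, as percent of Hoechst-stained nuclei in the migration area. Scoring followed 5 days of exposure of plated hNPC neurospheres differentiating in DMEM/F12 N2 medium at 37C, with compound refreshed at day 3.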

[17] = IUF_NPC4_neurite_area_120hr: Leibniz Research Institute for Environmental Medicine (IUF) 120-hour Neuronal Morphology Assay for Neurite Area (NPC4) (AID 2284305; active means hit-call score of the fitted dose curve at least 0.9, where 1 is the maximum)
Summary of the method: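 hNPC spheres on PDL/laminin, N2 medium, 37C/5% CO2; dosed day 0, half-medium refresh day 3; fixed 120 h; TUBB3/Hoechst ICC, high-content imaging; neurite area = mean pixels per neuron (nuclei excluded); DMSO baseline, max 0.1%.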

[18] = IUF_NPC2-5_cytotoxicity_120hr: Cytotoxicity Assessment at 120 hours in the Leibniz Research Institute for Environmental Medicine (IUF) Neural Progenitor Cell Migration and Differentiation Assay (NPC2-5) (AID 2284307; active means hit-call score of the fitted dose curve at least 0.9, where 1 is the maximum)
Summary of the method: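 Membrane-integrity loss measured as LDH activity in medium supernatant via resazurin-to-resorufin fluorescence after 120 h exposure. hNPC spheres from GW 16-19 fetal cortex differentiated on poly-D-lysine/laminin, 37C, medium half-refreshed day 3; seven concentrations, DMSO max 0.1%.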

[19] = IUF_NPC2-5_cell_number_120hr: Cell Number Assessment at 120 hours in the Leibniz Research Institute for Environmental Medicine (IUF) Neural Progenitor Cell Migration and Differentiation Assay (NPC2-5) (AID 2284308);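 further: count of Hoechst-stained nuclei in migration zone around plated human neural progenitor spheres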
Summary of the method: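 Counting of all Hoechst-stained nuclei in the migration area at 120 h, versus DMSO control. Primary hNPC spheres differentiated on poly-D-lysine/laminin in N2 medium at 37C, dosed from day 0 (7 concentrations, DMSO ≤0.1%), half-refed day 3.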

[20] = IUF_NPC2-5_viability_120hr: Viability Assessment at 120 hours in the Leibniz Research Institute for Environmental Medicine (IUF) Neural Progenitor Cell Migration and Differentiation Assay (NPC2-5) (AID 2284312)
Summary of the method: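 Human fetal neural progenitor spheres (0.3 mm) plated on poly-D-lysine/laminin in N2 differentiation medium, exposed 120 h with half-medium refresh at day 3. Viability by alamar blue resazurin fluorescence; 7 concentrations, DMSO max 0.1%.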

[21] = IUF_NPC1_cytotoxicity_72hr: Cytotoxicity Assessment at 72 hours in the Leibniz Research Institute for Environmental Medicine (IUF) Neural Progenitor Cell Proliferation Assay (NPC1) (AID 2284332; active means hit-call score of the fitted dose curve at least 0.9, where 1 is the maximum;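 further: rising LDH signal means more cytotoxicity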)
Summary of the method: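 Readout is fluorescence from LDH-dependent resazurin conversion, sampled from culture medium after compound contact lasting 72 h. Each well holds one 0.25-0.35 mm human progenitor sphere kept at 37C, 5% CO2 with EGF and FGF.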

[22] = CCTE_Mundy_HCI_iCellGluta_NOG_NeuronCount: CCTE's Neurite Outgrowth Assay in iCellGluta cells for Neuron Count, Mundy Lab (AID 2284340; active means hit-call score of the fitted dose curve at least 0.9, where 1 is the maximum;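 further: cells fixed about 48 h after compound addition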)
Summary of the method: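 Neuron count read by automated high-content imaging of Hoechst 33342 and betaIII-tubulin/Alexa Fluor-488 labelling in human iPSC glutamatergic neurons. Activity fitted relative to DMSO.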

[23] = CCTE_Mundy_HCI_iCellGluta_NOG_NeuriteCount: CCTE's Neurite Outgrowth Assay in iCellGluta cells for Neurite Count, Mundy Lab (AID 2284342; active means hit-call score of the fitted dose curve at least 0.9, where 1 is the maximum;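 further: chemical exposure about 48 hours starting 2 hours after plating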)

Cn1nc(C(F)(F)F)c(CS(=O)(=O)C2=NOC(C)(C)C2)c1OC(F)F
AC50 [1]: 66.8 µM (active)
AC50 [2]: 28 µM (active)
outcome [3]: inactive
outcome [4]: inactive
outcome [5]: inactive
outcome [6]: inactive
outcome [7]: inactive
outcome [8]: inactive
AC50 [9]: 77.1 µM (active)
outcome [10]: inactive
AC50 [11]: 31.3 µM (active)
AC50 [12]: 33.8 µM (active)
outcome [13]: inactive
AC50 [14]: 9.95 µM (active)
AC50 [15]: 42.3 µM (active)
outcome [16]: inactive
AC50 [17]: 50.1 µM (active)
outcome [18]: inactive
outcome [19]: inactive
outcome [20]: inactive
outcome [21]: inactive
outcome [22]: inactive
outcome [23]: inactive
